An excerpt weighted towards active compounds, which were near 1.2% of everything screened.
RGS4-Gao reg: modulators of RGS4 binding to Galphao, primary screen, biochemical, multiplexed bead flow cytometry. binding response (% of control), % at 10 µM. AID 1415, 2008. Guanine nucleotide-binding protein G(o) subunit alpha (Homo sapiens), P09471. 220,000 tested, 0.33% active. actives lie on both sides; in the data active = binding response below about 49% or above about 150%; inactive = in between;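 note: fluorescent Galphao activated with aluminum fluoride binding bead-coupled RGS4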
Target sequence (P09471 whole entry, looked up): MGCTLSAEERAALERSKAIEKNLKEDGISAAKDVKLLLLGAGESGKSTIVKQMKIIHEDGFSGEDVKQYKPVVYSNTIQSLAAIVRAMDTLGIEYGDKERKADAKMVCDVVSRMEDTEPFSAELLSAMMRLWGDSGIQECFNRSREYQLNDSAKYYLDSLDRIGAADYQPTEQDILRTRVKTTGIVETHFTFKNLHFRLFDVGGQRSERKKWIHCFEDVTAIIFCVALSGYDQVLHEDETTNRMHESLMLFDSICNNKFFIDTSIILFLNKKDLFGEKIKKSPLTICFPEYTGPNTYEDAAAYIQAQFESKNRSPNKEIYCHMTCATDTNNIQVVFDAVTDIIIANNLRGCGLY
RGS7-Gao: RGS7-Galphao binding modulators, primary screen, biochemical, multiplexed bead flow cytometry | Guanine nucleotide-binding protein G(o) subunit alpha (Homo sapiens), P09471 | actives lie on both sides | binding response (% of control), % at 10 µM | 220,000 tested, 0.35% active; in the data active = binding response below about 49% or above about 150%; inconclusive = no clear call, values can overlap the other calls; inactive = in between;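 note: fluorescent Galphao held in activated GDP-AlF4 state binding bead-coupled RGS7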
RGS8-Gao reg: RGS8-Galphao binding modulators, primary screen, biochemical, multiplexed bead flow cytometry. Guanine nucleotide-binding protein G(o) subunit alpha (Homo sapiens), P09471. actives lie on both sides. response (percent of control binding), % at 10 µM. 220,000 tested, 0.34% active; in the data active = response below about 60% or above about 140%; inactive = in between;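 note: Galphao activated as the GDP aluminium fluoride complex binding bead-coupled RGS8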
GSH bead fluor: compound fluorescence on glutathione beads, profiling panel, artefact control, biophysical, 488/530 nm, flow cytometry | GSH beads flow cytometry, compound fluorescence 488/530 nm; active compounds read high | fluorescence (KMESF) at 10 µM | AID 1776, 2009 | 190,000 tested, 0.25% active; in the data active = fluorescence above about 89;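 note: glutathione beads carrying GST-tagged Bcl family fusion proteins plus one bare bead set; values are compound well signal with DMSO vehicle wells as background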
Avidin fluor: green autofluorescence of compounds with avidin beads – biophysical, 488/530 nm, flow cytometry, artefact control, profiling panel | compound fluorescence 488/530 nm; active compounds read high | fluorescence (KMESF) at 10 µM | 220,000 tested, 0.38% active; in the data active = fluorescence above about 47
RGS16-Gao HTS: modulators of RGS16 binding to Galphao, primary screen, biochemical, human proteins, multiplexed bead flow cytometry. bead-based flow cytometry RGS16-Galphao binding, fluorescence; actives lie on both sides. binding response (% of control), % at 10 µM. 220,000 tested, 0.38% active;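 note: Galphao activated by GDP with aluminum fluoride before binding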
RGS4-Gao HTS: modulators of RGS–Galpha-o binding, primary screen, biochemical, multiplexed beads, flow cytometry, RGS4/7/8/16/19. shares compounds with RGS16-Gao HTS. multiplexed bead flow cytometry. RGS4–Galpha-o binding response, % at 10 µM. 1,600 tested, 99% active. AID 1504, 2009;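 note: fluorescently labeled Galpha-o bound to GDP with aluminium fluoride binding biotinylated RGS beads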
Target sequence (P09471 whole entry, looked up): as above
Target sequence (P49798 whole entry, looked up): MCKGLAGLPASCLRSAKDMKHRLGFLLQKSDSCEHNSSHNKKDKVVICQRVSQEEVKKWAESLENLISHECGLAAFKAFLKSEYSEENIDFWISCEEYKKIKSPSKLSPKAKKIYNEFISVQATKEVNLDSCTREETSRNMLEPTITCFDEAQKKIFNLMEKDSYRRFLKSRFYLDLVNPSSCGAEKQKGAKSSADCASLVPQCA
Biotin-avidin: disruption of biotin probe capture by avidin, counter-screen for RGS protein interaction modulators, biochemical, flow cytometry, bead-based. inhibition, % at 10 µM. shares compounds with RGS16-Gao HTS. streptavidin beads, fluorescein-biotin binding. 1,700 tested, under 10 active;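 active = inhibition above 50%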;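 note: median green fluorescence of gated singlet beads compared with DMSO control wells; 0% = DMSO wells and 100% = complete loss of bead fluorescence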
RGS8-Gao confirm: RGS8-Galphao binding modulators, confirmation, biochemical, multiplexed bead flow cytometry, single concentration; shares compounds with RGS16-Gao HTS; bead-based flow cytometry RGS8-Galphao binding, fluorescence; actives lie on both sides; binding response (% of control), % at 10 µM; 1,700 tested, 3% active; AID 1836, 2009; in the data active = binding response below about 72% or above about 130%; inactive = in between;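 note: Galphao activated as GDP AlF4 complex before binding bead RGS8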
RGS7-Gao single: RGS7-Galphao binding modulators, confirmation, biochemical, multiplexed bead flow cytometry, single concentration. bead-based flow cytometry RGS7-Galphao binding; actives lie on both sides. shares compounds with RGS16-Gao HTS. 1,700 tested, 7.8% active. response (percent of control binding), % at 10 µM; in the data active = response below about 75% or above about 130%; inactive = in between;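 note: fluorescent Galphao activated with GDP and aluminum fluoride binding bead-coupled RGS7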
RGS16-Gao single: modulators of RGS16-Galphao protein binding, confirmation, biochemical, single concentration, multiplexed bead flow cytometry | 1,700 tested, 4% active | response (% of control binding), % at 10 µM | shares compounds with RGS16-Gao HTS | bead-based flow cytometry; actives lie on both sides; in the data active = response below about 74% or above about 130%; inactive = in between;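 note: Galphao activated as the GDP aluminium fluoride complex binding bead-coupled RGS16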
RGS4-Gao single: modulators of RGS4-Galphao protein binding, confirmation, biochemical, single concentration, multiplexed bead flow cytometry; shares compounds with RGS16-Gao HTS; actives lie on both sides; binding response (% of control), % at 10 µM; 1,700 tested, 4% active; AID 1840, 2009; in the data active = binding response below about 74% or above about 130%; inactive = in between
RGS19-Gao conf: regulators of RGS19-Galphao binding, confirmation, biochemical, single point, multiplexed bead flow cytometry; shares compounds with RGS16-Gao HTS; bead-based flow cytometry RGS19-Galphao binding; actives lie on both sides; response (percent of control binding), % at 10 µM; 1,700 tested, 5% active; in the data active = response below about 50% or above about 160%; inactive = in between;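 note: 100% = no compound control and 0% = blank background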
* hit, by the source's call; ? = inconclusive; / = no result shown; + = active, no number; [ ] = dose if it differs, or a comment. Unless noted, the rule behind the calls is not given here.

SMILES	RGS4-Gao reg	RGS7-Gao	RGS8-Gao reg	GSH bead fluor	Avidin fluor	RGS16-Gao HTS	Biotin-avidin	RGS8-Gao confirm	RGS7-Gao single	RGS16-Gao single	RGS4-Gao single	RGS19-Gao conf	others
CCCN1CNC(=S)N(c2ccccc2OC)C1	100	104	98	16	9	47	/	/	/	/	/	/
COCc1cc(C)nc(SCC(=O)Nc2ccc(C)c(C)c2)c1C#N	100	99	102	57	2	-63*	/	/	/	/	/	/	RGS4-Gao HTS=100*
C=CCn1c(C(CCC(C)C)CC(C)(C)O)n[nH]c1=S (stereo not drawn)	102	111	103	28	6	94	/	/	/	/	/	/
COc1ccc(N(CC(=O)NCc2cccs2)S(=O)(=O)c2c(C)n[nH]c2C)cc1	75	74	58*	16	6	14*	/	/	/	/	/	/	RGS4-Gao HTS=75*
O=C(CNCCN1CCOCC1)Nc1ccccc1Sc1ccccc1	110	120	132	5	13	227*[activator]	0	99	88	99	94	78	RGS4-Gao HTS=110*
COc1ccc(NC(=S)NCCc2ccccc2)c(OC)c1	103	100	104	35	6	109	/	/	/	/	/	/
CC(C)N1CCc2c(sc(NC(=O)c3ccc(S(=O)(=O)N4CCc5ccccc54)cc3)c2C(N)=O)C1	147	153*[activator]	137	19	5	137	/	/	/	/	/	/	RGS4-Gao HTS=147*
COc1ccc2c(c1OC)C(=O)OC2Nc1ncc(Br)cc1Br (stereo not drawn)	124	112	125	46	5	188*[activator]	0	100	102	100	100	100	RGS4-Gao HTS=124*
O=C(NCc1cccnc1)c1ccccc1Br	102	101	99	22	14	102	/	/	/	/	/	/
COC(=O)c1ccccc1OCCCCN1CC(C)OC(C)C1 (stereo not drawn)	113	254*[activator]	99	9	173*	102	2	92	59*	83	70*	46*	RGS4-Gao HTS=113*
Cn1c(=O)c2c(nc(N3CCc4ccccc4C3)n2Cc2ccccc2F)n(C)c1=O	100	100	102	11	31	102	/	/	/	/	/	/
Cc1ccc(S(=O)(=O)Nc2ncc(C(F)(F)F)cc2Cl)cc1	91	94	91	15	8	100	/	/	/	/	/	/
CCOC(=O)c1oc2cccc(OCC(O)CNC(C)C)c2c1C (stereo not drawn)	204*[activator]	184*[activator]	125	31	127*	231*[activator]	2	99	93	93	94	96
Cn1nccc1NS(=O)(=O)c1ccc(NC(=O)C(F)(F)F)cc1	112	?	112	/	7	115	/	/	/	/	/	/
Cc1ccc(C2=NN(CC(=O)NCc3cccs3)C(=O)CC2)cc1	101	102	106	12	26	117	/	/	/	/	/	/
C=CCNc1ncnc2sc(SC)nc12	99	?	100	/	8	102	/	/	/	/	/	/
CCc1cccc(NC(=O)Cn2c3[n+](c4ccc(C(F)(F)F)cc42)CCCCC3)c1	128	126	147*[activator]	9	4	238*[activator]	-1	106	108	105	108	113	RGS4-Gao HTS=128*
CCCOc1ccc(C(CC(=O)O)NC(=O)c2cccs2)cc1 (stereo not drawn)	100	103	101	27	33	99	/	/	/	/	/	/
OCCNc1cnc2ccccc2n1	107	?	105	10	10	108	/	/	/	/	/	/
CCN=C1SC(C(=O)Nc2ccc(OC)cc2)CC(=O)N1CC (stereo not drawn)	101	103	102	12	3	102	/	/	/	/	/	/
O=C(NCCNC(=O)C1CC2CCC1C2)C1CC2CCC1C2 (stereo not drawn)	123	186*[activator]	100	36	229*	111	-1	100	96	98	96	100	RGS4-Gao HTS=123*
O=C(CCl)NC(=O)NC12CC3CC(CC(C3)C1)C2	130	189*[activator]	104	7	145*	111	0	101	63*	84	79	54	RGS4-Gao HTS=130*
COC(C[C@H]1O[C@H]1[C@@H](O)[C@H](C)OCc1ccccc1)OC	98	?	102	/	8	103	/	/	/	/	/	/
CCCCOC(=O)CCCN1C(=O)/C(=C2\SC(=S)N(CCCC(=O)OCCCC)C2=O)SC1=S	100	?	92	/	/	98	/	/	/	/	/	/
Cc1cc(Br)c(NC(=O)c2c(-c3c(Cl)cccc3Cl)noc2C)c(Br)c1	139	?	131	/	5	144	/	/	/	/	/	/

Assay outcomes as filed in PubChem.
